# Most compounds without a hit are left out; they make up all but 7.9% or so of the library.
# KB-3-1 cytotox: qHTS assay for MDR1-selective chemotherapeutics: Primary screen using the parental adenocarcinoma cell KB-3-1 | KB-3-1 viability, CellTiter-Glo ATP luminescence, 72 h | Potency, µM (series often up to 46.1 µM), most hits filed as cytotoxic | 400,000 tested, 1.4% active; also: % is scaled to controls: 0 for no effect and ±100 for the full control effect; nearly all actives have a fitted effect of over 60% in size
#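 Cytotoxicity in the drug-sensitive parental line KB-3-1 was scored as loss of CellTiter-Glo luminescence following 72 h incubation with compound. Values come from curve fitting of normalized concentration-response data.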
# HT1080 IDH1KD tx: qHTS for induction of synthetic lethality in tumor cells producing 2HG: qHTS for the HT-1080-IDH1KD cell line | Potency, µM (highest dose often 46.1 µM), without a hit: at the highest dose activity, negative = toxicity, most hits filed as cytotoxic | HT-1080 IDH1 knockdown viability, ATP luminescence, 48 h | 360,000 tested, 2% active;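 also: 0% = DMSO wells and -100% = cell-free medium wells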
#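 Cytotoxicity counter-line: IDH1KD HT-1080, 48 h, CellTiter-Glo. Curves classed by r2, magnitude and activity.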
# MCF10A rerep: A quantitative high throughput screen for small molecules that induce DNA re-replication in MCF 10a normal breast cells. MCF 10A DNA re-replication, Hoechst nuclear intensity, 48 h. Potency, µM (series often up to 46.1 µM), inactives show at the highest dose activity, positive = re-replication, actives largely listed as activators. 350,000 tested, 2.9% active. AID 624296, 2012; also: % of control where 0% means no effect; nearly all actives have a fitted effect of over 50% in size
# KB-V1 cytotox: qHTS assay for MDR1-selective chemotherapeutics: Primary screen using the drug-selected MDR subline cells KB-V1; KB-V1 MDR cells viability, CellTiter-Glo, 72 h; Potency, µM (series often up to 46.1 µM), most hits filed as cytotoxic; 400,000 tested, 3.4% active; AID 1347076, 2019; also: % is scaled to controls: 0 for no effect and ±100 for the full control effect; nearly all actives have a fitted effect of over 60% in size
#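 Cells of the MDR subline KB-V1 are plated, dosed with compound at multiple concentrations, and incubated 72 h at 37 degrees C; CellTiter-Glo is then added and luminescence read after 10 min.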
# HT1080NT lethal: qHTS for induction of synthetic lethality in tumor cells producing 2HG: qHTS for the HT-1080-NT fibrosarcoma cell line; HT-1080-NT fibrosarcoma viability, CellTiter-Glo ATP luminescence, 48 h; 360,000 tested, 1.6% active; AID 686970, 2013; Potency, µM (highest dose often 46.1 µM), for the others: at the top dose activity, negative = less viability, most hits filed as cytotoxic;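 also: NT is the 2HG producing partner of a matched IDH1 knockdown line; 0% = DMSO-treated cells and -100% = media-only wells without cells; nearly all actives have a fitted effect of over 55% in size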
#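 Viability by CellTiter-Glo luminescence after 48 h compound exposure at 37C of HT-1080-NT cells (750/well, RPMI, 5% FBS). % activity scaled between DMSO wells and medium-only wells, then curve-fitted and categorized by curve class.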
# SW480 rereplic: A quantitative high throughput screen for small molecules that induce DNA re-replication in SW480 colon adenocarcinoma cells. AID 624297, 2012. Potency, µM (titrated, usually from 46.1 µM), without a hit: top-dose re-replication activation, usual class: activators. SW480 DNA re-replication, Hoechst DNA content imaging, 48 h. 340,000 tested, 1.8% active; also: % of control where 0% means no effect; nearly all actives have a fitted effect of over 55% in size
#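 Readout is total intensity of Hoechst-stained nuclei, excited at 405 nm and collected at 500-530 nm. Compound treatment lasted 48 hr at 37 C in 5% CO2 before staining.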
# * = called active by the depositor; i = inactive; u = inconclusive; x = no result shown; ! = not confirmed by another sample; [ ] = dose if it differs, or a comment. Calls follow the shape of the dose curve; as a rule, active = well fitted curve in the direction sought with a large enough effect; inconclusive = small, poorly fitted or top-dose-only effect, or another doubt; inactive = no such curve, though single readings can be large; an effect the other way counts as inactive or inconclusive. Potency is read from the fitted curve at half-maximal effect.
SMILES,KB-3-1 cytotox,HT1080 IDH1KD tx,MCF10A rerep,KB-V1 cytotox,HT1080NT lethal,SW480 rereplic
COc1ccc(/C=C/C(=O)Nc2cc(C)nn2-c2nc3ccccc3[nH]2)cc1,u,-6%,u,16µM*,-8%,18µM*
CC[C@@H]1C(c2cccc(C)c2)=NN(c2ccccc2)[C@H]1C(=O)N1CCOC1=O,i,-12%,u,i,-21%,-6%[9.22 µM]
Cc1ccc2cc3cc(C(=O)NCc4ccco4)oc3nc2c1,3.5µM*,x,17%,i,x,-4%
O=C(Nc1ccc(Oc2ccc(S(=O)(=O)N3CCOCC3)cn2)cc1)c1ccco1,i,1%,4%,18µM*,0%,-7%
CC1(C)CC(N=c2cc(-c3ccccc3)oc3ccc(Cl)cc23)CC(C)(C)N1,21µM*,16µM*,u,u,7.3µM*,u
CCNc1nc(NCC)nc(-n2nc(C)cc2C)n1,i,0.89µM*,10%,u,2µM*,-1%
CC(=O)Nc1ccc(S(=O)(=O)NCC2CCC(C(=O)NCCC3=CCCCC3)CC2)cc1 (stereo not given),i,12%,16%,i,11%,-1%
COc1ccccc1NS(=O)(=O)c1cc([N+](=O)[O-])ccc1N/N=C/c1c[nH]c2ccccc12,u,u,8.2µM*,u,u,u
CCOc1ccc(-c2nc(N)ncc2-c2ccc(Cl)cc2)c(O)c1,i,-30%,u,i,u,-30%
OC[C@@H]1CN(Cc2ccc3c(c2)OCO3)C[C@H](n2cnc3c(NC4CC4)ncnc32)O1,i,10%,x,i,17%,x
Cc1ccc(C(=O)CSc2nc3cc(C(=O)NC4CCCC4)ccc3c(=O)n2CC2CCCO2)c(C)c1 (stereo not given),i,x,x,i,x,x
Cc1nn(-c2ccccc2)c(Cl)c1/C=N/Nc1nc2ccccc2[nH]1,u,u,7.3µM*,u,u,u
CCCCn1c(SCc2cccc([N+](=O)[O-])c2)nc2ccsc2c1=O,i,2%,16µM*,2.3µM*,0%,-8%
CN(CC(=O)Nc1ccc(Cl)c(C(F)(F)F)c1)C(=O)c1ccc(OCC2CCCO2)cc1 (stereo not given),u,u,14%,7.3µM*,-15%,11%
COCCC1CCCCN1C(=O)c1cc(COc2ccc(-n3cncn3)cc2)on1 (stereo not given),i,u,11%,u,-3%,1%
O=C(O)c1ccc(N/N=C/c2ccc3c(c2)OCO3)cc1,21µM*,23µM*,3%,u,18µM*,10%
COc1ccc(C(=O)Nc2cc(C)c(NC(=O)c3ccccn3)cn2)cc1,i,-12%,-7%,i,-12%,1%
Cn1cc(/C=N/n2cnc3sc4c(c3c2=O)CCCC4)c2ccccc21,u,-1%,u,21µM*,2%,18µM*
CC(C)COc1ccc(C(=O)Nc2sc3c(c2C(=O)O)CC(C)(C)OC3)cc1,8.2µM*,-28%,u,i,u,-80%
Cc1ccc(S(=O)(=O)c2nnn3c2nc(N2CCCC(C)C2)c2cc(Cl)ccc23)cc1C (stereo not given),i,x,x,i,x,x
COC(=O)c1ccc(NC(=O)c2ccc(NC(=O)C3CCCO3)cc2)cc1 (stereo not given),i,13%,1%,i,5%,-2%
COc1ccc(/C=C2\CCn3c2nc2ccccc2c3=O)cc1OC,i,12%,-1%,i,11%,-3%
C=CCn1c(C)cc(C(=O)CSc2nnc(NCc3ccccc3)s2)c1C,13µM*,u,3.7µM*,10µM*,u,u
O=C(C#Cc1ccccc1)c1ccccc1,i,18µM*,x,u,u,x
COc1ccc2c(c1)OC(=O)CC2c1cc(OC)c(OC)c(OC)c1 (stereo not given),u,15µM*,u,i,u,u
CC(C)C[C@@H](CO)N(Cc1ccccc1)S(=O)(=O)N(Cc1ccccc1)[C@H](CO)CC(C)C,u,u,u,21µM*!,u,11%
c1ccc(CNc2ccc3c(c2)ncn3C2CCCCC2)nc1,i,7%,21µM*,i,4%,23µM*
CCC1=C/C(=C/c2sc3ccccc3[n+]2CC)CC(C)(C)C1,u,u,u,u,23µM*,u
CN(C)CCP(=O)(c1ccccc1)c1ccccc1,i,9%,u,i,-2%,-3%

# Screening results as filed in PubChem BioAssay.
